# POLH inh: blocks human DNA polymerase eta activity; Potency, µM (top dose mostly 114 µM), usual class: inhibitors; 1.2% of 390,000 active; recombinant Pol eta, fluorescent DNA replication assay; Q9Y253
#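 Pol eta (10 nM) was preincubated with compounds for 15 min at room temperature, after which fluorescent replication substrate (50 nM final) was added to start the reaction. Fluorescence was read kinetically at 0 and 10 min.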
# PI5P4K alpha inh: blocks human PI5P4K alpha kinase activity; P48426; PI5P4Kalpha enzyme, ADP-Glo luminescence, 60 min; stronger effect = lower value; max response, %; 1.2% of 330,000 active; active = max response of -50% or lower; inconclusive = between -30% and -50%; inactive = -30% or higher; note: value at the top dose of about 77 µM
#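 Single end-point luminescence (ADP-Glo) quantified ADP from PI5P4Kalpha turnover; ATP 5 microM final, 1 h at RT, 0.1% CHAPS and 0.28 mM EGTA in HEPES pH 7.4.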
# WRN helicase inh-1: inhibitors of human WRN helicase | AID 651768 | WRN helicase unwinding, fluorescent forked duplex, kinetic | 0.46% of 360,000 active | Q14191 | Potency, µM (top dose mostly 114 µM), hits mostly inhibitors; note: nearly all actives have a fitted effect of over 55% in size
#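 Primary qHTS, 1536-well format. 20 nM WRN + compound, 15 min RT; start with 100 nM forked fluorophore/quencher duplex, 2 mM ATP (final); kinetic read ex 525/em 598 nm.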
# Pol beta inh: DNA polymerase beta (human) inhibition; Pol beta primer extension/strand displacement, fluorescence kinetic; Potency, µM (series often up to 114 µM), actives largely listed as inhibitors; 1.3% of 340,000 active; AID 485314
#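 Enzyme-only controls used 10 nM Pol beta; buffer lacking enzyme served as negative control. Compound preincubated 15 min, then 50 nM substrate added; 0 and 10 min reads at room temperature.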
# Pol kappa inh: blocks human DNA polymerase kappa activity; purified Pol kappa, fluorescent DNA synthesis assay, 10 min; Potency, µM (titrated, usually from 107 µM), actives largely listed as inhibitors; 0.53% of 400,000 active; AID 588579
#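 Here, compound and 10 nM enzyme are combined for 15 min at room temperature; adding 50 nM substrate (final) starts DNA synthesis, tracked by fluorescence at 0 and 10 min against buffer-only wells.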
# POLI inh: DNA polymerase iota (human) inhibition; Q9UNA4; Pol iota fluorescent replication assay, 10 min; Potency, µM (highest dose often 115 µM), actives largely listed as inhibitors; 1% of 390,000 active
#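 Fluorescent replication assay read twice, at 0 min and 10 min after adding 50 nM (final) substrate. Enzyme (10 nM) and compounds were first incubated 15 min at room temperature; enzyme-free buffer wells were negative controls.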
# WRN helicase inh-2: WRN helicase inhibition, cherry-pick retest. WRN helicase DNA unwinding, fluorescence kinetic. 63% of 610 active. Potency, µM (doses to about 57.1 µM), hits mostly inhibitors. AID 720497. shares compounds with WRN helicase inh-1; note: nearly all actives have a fitted effect of over 65% in size
# TO displacement: binds DNA, flagged in WRN inhibitor counterscreen; shares compounds with WRN helicase inh-1; thiazole orange DNA binding displacement, fluorescence; Potency, µM (series often up to 57.1 µM), actives largely listed as inhibitors; 10% of 610 active; AID 720499;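 note: drop in dye fluorescence marks compound binding to DNA; nearly all actives have a fitted effect of over 60% in size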
# BLM counter: counter-screen for WRN helicase inhibitors: human BLM helicase inhibition | shares compounds with WRN helicase inh-1 | Recombinant BLM helicase DNA unwinding, red fluorescence | Potency, µM (highest dose often 57.1 µM), hits mostly inhibitors | 60% of 610 active | AID 720503; note: nearly all actives have a fitted effect of over 60% in size
# A number is an active result; – = inactive; ? = inconclusive; · = no result given; ! = repeats disagree. Rows were chosen to be rich in hits. Some 2.8% of all compounds tested hit in one or more screens of this group. Unless noted, calls come from the whole dose curve; as a rule, active = well fitted curve in the direction sought with a large enough effect; inconclusive = small, poorly fitted or top-dose-only effect, or another doubt; inactive = no such curve, though single readings can be large; an effect the other way counts as inactive or inconclusive.
SMILES,POLH inh,PI5P4K alpha inh,WRN helicase inh-1,Pol beta inh,Pol kappa inh,POLI inh,WRN helicase inh-2,TO displacement,BLM counter
Cc1ccc(NC(=O)CCn2cnc3cc(C)c(C)cc32)cc1,–,·,–,–,–,–,·,·,·
Cc1ccc(S(=O)(=O)c2ccc([N+](=O)[O-])cn2)cc1,–,–,?,–,–,?,–,–,–
CCOC(=O)c1cc(C#N)c(SC(C(=O)N2CCCCC2)c2ccccc2)nc1C (stereo not drawn),·,·,·,·,–,?,·,·,·
CC(=O)N(C1=C(Cl)C(=O)c2ccccc2C1=O)C1CCCCC1,–,-87,14µM,–,–,?,–,–,?
O=S(=O)(Nc1cc(Sc2ncn[nH]2)c(O)c2ccccc12)c1ccccc1,22.4µM,-90.0,35.5µM,?,–,1.12µM,?,–,?
Cc1nnc(Sc2cc(NCCCO)c([N+](=O)[O-])c3nonc23)s1,79.4µM,-78.1,22.4µM,–,–,12.6µM,?,–,?
COc1ccc2nc(N=NC3=C(O)CC(C)(C)CC3=O)sc2c1,–,–,–,–,–,–,·,·,·
COC(=O)c1ccc(NC(=O)C(C)N2Cc3ccccc3C2=O)cc1 (stereo not drawn),–,·,·,–,–,–,·,·,·
CCCc1cc(CN2CCOCC2)c(O)c(CN2CCOCC2)c1O,–,–,17.8µM,·,–,–,–,–,–
COC(=O)c1c(NC(=O)CCCOc2ccc(C)cc2)sc2c1C(C(=O)OC)CC2 (stereo not drawn),–,·,·,–,?,?,–,24µM,?
CCOc1ccc(NC(=O)Cn2cc(C(=O)c3ccc(C)c(C)c3)c(=O)c3cc(F)ccc32)cc1,–,·,·,–,–,–,·,·,·
Fc1ccccc1-c1nnc2n1N=C(c1ccc(OC(F)F)c(OCC3CC3)c1)CS2,–,·,·,·,–,–,·,·,·
O=C(NCC1CCCO1)c1ccc(F)c2ccccc12 (stereo not drawn),–,–,–,–,–,–,·,·,·
COc1ccc(-n2c(O)c(/C=N/NS(=O)(=O)c3ccc(C)c([N+](=O)[O-])c3)c3ccccc3c2=O)cc1OC,–,–,?,–,–,?,19.2µM,–,21.5µM
COc1ccc(Cl)cc1NC(=O)c1c(C(=O)Nc2cccc(C)c2C)sc2nc(C)cc(=O)n12,–,·,·,–,–,–,·,·,·
CC(=O)NC1=CC(=C[N+](=O)[O-])C=C1O,?,–,–,·,–,–,·,·,·
Cn1nc(C(C)(C)C)cc1N1C(=O)CCC1(C)C(=O)NC1CCCCC1 (stereo not drawn),·,–,–,·,·,·,·,·,·
Cc1ccc(CCNC(=O)c2cn(C)c3ccc(S(=O)(=O)N4CCCCC4)cc3c2=O)cc1,–,·,·,–,–,–,·,·,·
CCCn1cc(S(=O)(=O)CC(=O)Nc2ccc(OC)cc2OC)c2ccccc21,–,·,–,–,–,–,·,·,·
O=C(Nc1ccon1)c1ccc(N2CCCCC2)c([N+](=O)[O-])c1,–,–,–,?,–,–,·,·,·
CCN(CC)c1ccc(N=C2C=CC(=O)C=C2NC(C)=O)cc1,–,–,18µM,·,?,45µM,–,–,–
COc1cc(/C=C2/C(=O)NN(c3cccc(C)c3)C2=O)ccc1OC(=O)c1ccco1,28µM,–,45µM,–,–,?,?,–,?
CN(C)CCNc1ccc(CO)c2sc3ccc(O)cc3c(=O)c12,?,–,?,·,?,79.4µM,24.1µM,21.5µM,?
COc1cccc(C(c2c(C)[nH]n(-c3ccccc3)c2=O)c2c(C)[nH]n(-c3ccccc3)c2=O)c1OC,–,–,?,–,–,1.26µM,–,–,–
c1csc(-c2nc3ccccn3c2NC2CCCCC2)c1,–,–,–,–,–,–,·,·,·
CC(C)N(Cc1ccccc1)S(=O)(=O)c1ccc(N2CCCCS2(=O)=O)cc1,–,·,·,–,–,–,·,·,·

# Assay outcomes from PubChem.
